NS1 function inh = inhibitors of influenza NS1 protein function | Potency, µM (highest dose often 46.1 µM) | hit rate 0.4% among 270,000; calls by dose curve; also: actives are rising curves; nearly all actives have a fitted effect of over 50% in size
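Compounds were scored for reversing the slow growth caused by influenza A NS1 in S. cerevisiae, measured by optical density at 600 nm. Assay medium contained 2% galactose at pH 6.0; NS1-free yeast of the same strain were the positive control.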
AmpC inh no detg = inhibitors of E. coli AmpC beta-lactamase without detergent. AmpC nitrocefin hydrolysis, absorbance 480 nm, 0.0001% Triton. Potency, µM (highest dose often 57.1 µM), actives largely listed as inhibitors. hit rate 0.52% among 330,000. AID 485341; also: nearly all actives have a fitted effect of over 20% in size
Target sequence (P00811 whole entry, looked up): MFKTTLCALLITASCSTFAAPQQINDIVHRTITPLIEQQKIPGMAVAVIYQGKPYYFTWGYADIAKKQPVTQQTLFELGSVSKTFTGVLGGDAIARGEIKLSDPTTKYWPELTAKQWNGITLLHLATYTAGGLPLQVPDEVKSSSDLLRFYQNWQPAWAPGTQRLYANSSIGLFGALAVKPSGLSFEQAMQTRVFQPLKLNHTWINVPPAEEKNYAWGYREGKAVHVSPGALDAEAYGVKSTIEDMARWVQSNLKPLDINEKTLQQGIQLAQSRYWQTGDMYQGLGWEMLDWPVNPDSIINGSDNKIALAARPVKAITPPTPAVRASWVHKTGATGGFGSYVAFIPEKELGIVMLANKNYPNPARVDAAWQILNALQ
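20 mM phosphate pH 7.0 + 0.01% (detergent screen) or 0.0001% Triton X-100; 5.3 nM AmpC reagent; cpd preinc 15 min RT; nitrocefin (800 uM stock) to start; A480 q20 s × 4 min; Activity was normalised to no-enzyme and no-compound control wells.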
SARS PLpro yeast = inhibitors of SARS-CoV papain-like protease in yeast; S. cerevisiae expressing SARS-CoV PLpro, growth rescue; hit rate 0.19% among 330,000; Potency, µM (top dose mostly 32.9 µM), hits mostly activators; calls by dose curve; also: nearly all actives have a fitted effect of over 55% in size
AmpC detergent = AmpC beta-lactamase inhibition with detergent present; P00811; AmpC hydrolysis of nitrocefin, absorbance 480 nm, 0.01% Triton; Potency, µM (series often up to 114 µM), actives largely listed as inhibitors; hit rate 0.041% among 370,000; AID 485294; also: nearly all actives have a fitted effect of over 25% in size
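20 mM phosphate pH 7.0 + 0.01% (detergent screen) or 0.0001% Triton X-100; 5.3 nM AmpC reagent; cpd preinc 15 min RT; nitrocefin (800 uM stock) to start; A480 q20 s × 4 min; Activity was normalised to no-enzyme and no-compound control wells.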
AMA1-RON2 inh = AMA1-RON2 (P. falciparum) interaction inhibition; hit rate 0.2% among 360,000; AID 720542; Potency, µM (series often up to 58.2 µM), most hits filed as inhibitors; AlphaScreen AMA1-biotinylated RON2 peptide binding; also: nearly all actives have a fitted effect of over 45% in size
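AMA1 (3D7) with his tag at 25 nM final met compounds first, then biotinylated RON2 peptide at 25 nM; detection used donor plus acceptor beads, 10 µg/mL apiece, read by AlphaScreen after 30 min at room temperature.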
Hits are given with their value; . = inactive; ? = inconclusive; / = no result shown. In the library only some 0.99% were active in any assay of this set; here they are far more common. Unless noted, calls follow the shape of the dose curve; as a rule, active = well fitted curve in the direction sought with a large enough effect; inconclusive = small, poorly fitted or top-dose-only effect, or another doubt; inactive = no such curve, though single readings can be large; an effect the other way counts as inactive or inconclusive.

SMILES	NS1 function inh	AmpC inh no detg	SARS PLpro yeast	AmpC detergent	AMA1-RON2 inh
O=C1c2ccccc2C(=O)c2c(O)c(O)cc(O)c21	/	.	.	/	.
S=c1sscc1-c1ccccc1	/	/	/	/	20µM
COc1ccc(-c2cc(=O)oc3cc(OC(C)C(=O)NCc4ccccn4)ccc23)cc1 (stereo not given)	.	.	3.98µM	?	.
CCOc1cc(CNc2ccc(O)cc2)cc(Br)c1OCc1ccccc1F	.	4µM	.	.	.
COc1ccc(-n2cc(C(=O)Nc3ccccc3C#N)c3ccccc3c2=O)cc1	/	/	/	.	/
CC(/C=C/c1ccccc1)=N\NC(=S)NC(C)C	.	.	.	.	.
O=C(Nc1ccccc1Br)N1CCC(CN2CCCC2)CC1	/	/	/	.	/
Cc1nc2ccccn2c1C(=O)N/N=C/c1cc(C)n(-c2ccc(Cl)cc2)c1C	.	.	.	.	.
Cc1ccccc1-c1nnc(CN2CCN(c3cc(Cl)ccc3C)CC2)o1	/	/	/	.	/
O=C(CN1C(=O)C2(SCC(=O)N2c2cccc(Cl)c2)c2ccccc21)NCc1ccccc1 (stereo not given)	/	/	/	.	/
CC(C)=CCc1c(O)cc2oc3c(CC=C(C)C)c(O)c(O)c(CC=C(C)C)c3c(=O)c2c1O	.	14µM	.	.	.
C=C[C@@H]1CN2CC[C@@H]1C[C@@H]2[C@H](O)c1ccnc2ccc(OC)cc12	.	/	/	/	/
COc1cccc(-n2sc3c(c2=S)-c2cc(OC)ccc2NC3(C)C)c1	.	.	.	?	22µM
CC(C(=O)Nc1ccccc1)n1nnc2sc3c(c2c1=O)CCCC3 (stereo not given)	/	/	/	.	/
Cc1c(O)nc(SCC(=O)Nc2ccc(Cl)cc2Cl)n(-c2ccc(F)cc2)c1=O	/	/	/	.	/
COc1ccc(OC)c(C(=O)CSc2ncc3c(n2)-c2ccccc2N(Cc2ccccc2C)S3(=O)=O)c1	/	/	/	.	/
CCN(C1CCCCC1)S(=O)(=O)c1ccc(S(=O)(=O)N2CCN(CCC#N)CC2)cc1	.	6.3µM	.	.	.
O=C1NC(=O)N(Cc2ccccc2Cl)C(=O)/C1=C/c1cccs1	/	20µM	.	.	.
CCOC(=O)c1cc(-c2ccccc2)n(CC(=O)Nc2ccc(OC)cc2OC)c1C	/	/	/	.	/
O=c1cc(-c2ccc(C3CCCCC3)cc2)[nH][nH]1	/	14µM	.	.	.
Cc1cc(O)c2c(c1O)C(=O)[C@]13C(=C2O)C(=O)[C@@H]2[C@@H](O)[C@H]1[C@@H]1[C@H](O)[C@H]3C(=O)C3=C(O)c4c(O)cc(C)c(O)c4C(=O)[C@]312	/	28.2µM	.	/	.
CCN(CCCl)c1cc(CN(C)C)cc(NC(=O)c2ccc(C(=O)Nc3cc(CN(C)C)cc(N(CC)CCCl)c3)cc2)c1	/	/	/	/	25µM
CCNC(=S)N/N=C/c1cc(C)n(-c2ccc(Cl)cc2)c1C	/	28µM	.	.	.
CCc1ccc(NC(=O)CSc2nc(-c3ccccc3)no2)cc1	/	/	/	.	/
O=C(CSc1n[nH]c(-c2ccc(S(=O)(=O)N3CCCCC3)cc2)n1)Nc1nccs1	.	14µM	.	?	.
SMILES	NS1 function inh	AmpC inh no detg	SARS PLpro yeast	AmpC detergent	AMA1-RON2 inh
O=C(Oc1ccc(S(=O)(=O)F)cc1F)c1ccccc1Cl	.	/	/	/	/
COc1ccccc1CCNC(=O)c1ccc2c(c1)c(C)c(C)n2C	/	/	/	.	/
Cc1nn(-c2ccccc2)c(C)c1/C=N/NC(=O)CSc1nnc(SCc2cccc3ccccc23)s1	.	2.2µM	.	.	.
C=C(C)Cn1c(SCC)nc2ccccc2c1=O	.	.	.	.	.
c1cc2c(cc1C1CCCN1)OCCCO2 (stereo not given)	.	0.22µM	.	.	.
COc1cc2c(cc1NC(=O)CSc1nc3ccccc3[nH]1)oc1ccccc12	.	7.9µM	.	.	.
CC(=O)NC(c1ccc2ccccc2c1)c1ccc2cccnc2c1O (stereo not given)	.	.	.	?	.
Cc1cc(C)c(C(=O)COC(=O)c2ccc(NC(=O)CC#N)cc2)cc1C	.	6.3µM	.	.	.
CCCOC(=O)[C@@H]1[C@@H](C(=O)O)[C@H]2CC[C@@H]1O2	.	/	/	/	/
COc1cc(Cl)c(C)cc1NC(=O)Cn1cc(S(=O)(=O)N2CCC(C)CC2)c2ccccc2c1=O	/	/	/	.	/
Cc1cc(C)c2sc(N3CCN(C(=O)C4CC4)CC3)nc2c1	/	/	/	.	/
O=[N+]([O-])c1ccccc1/C=C\C=N\N1CCN(c2ccccc2)CC1	/	.	.	.	?
O=C(N/N=C/C(Br)=C/c1ccccc1)c1cc(-c2ccco2)[nH]n1	.	20µM	.	.	.
CCOC(=O)c1c(NC(=O)C(C)OC(=O)c2ccc(NC(=O)CC#N)cc2)sc2c1CCCC2 (stereo not given)	/	28µM	.	.	.
Cc1ccc(NCC(=O)c2ccccc2)cc1Cl	.	0.32µM	.	.	.
Cc1cc(=O)[nH]c(NN=Cc2cc(Br)ccc2O)n1	/	/	/	/	.
Cc1ccc(S(=O)(=O)c2cc3ccccc3oc2=Nc2ccc3c(c2)OCCO3)cc1	.	3.2µM	.	.	.
COc1ccc(CCn2c(C)cc(C(=O)COC(=O)c3ccc(NC(=O)CC#N)cc3)c2C)cc1	.	18µM	.	.	.
Cc1ccc(C2CC2C(=O)NNC(=S)Nc2cccc(Cl)c2)cc1 (stereo not given)	.	.	14.1µM	.	.
CCN(CC)c1ccc(NC(=O)COc2ccc(C#N)cc2)cc1S(=O)(=O)Nc1ccc(OC)cc1	?	5µM	.	.	.
O=C(NCC1CCCO1)c1cc2ccccc2cc1O (stereo not given)	/	.	.	.	.
CN(C)c1ccc(N=Nc2ccc(S(N)(=O)=O)cc2)cc1	?	.	.	?	.
O=C(CN1CCCCCCC1)N/N=C/c1ccc([N+](=O)[O-])o1	.	.	.	.	10µM
COc1ccc(NC2=NCC(Cc3ccc(Br)cc3)S2)cc1 (stereo not given)	.	.	.	.	18µM
Cc1ccc(NC2=C(NC(=O)c3ccccc3)C(=O)c3ccccc3C2=O)cc1Cl	.	20µM	.	.	?
SMILES	NS1 function inh	AmpC inh no detg	SARS PLpro yeast	AmpC detergent	AMA1-RON2 inh
CCC1CCCCN1C(=O)CSc1nnc(-c2cccc(Cl)c2)o1 (stereo not given)	.	5µM	.	?	.
Nc1ccc2oc(-c3cc(Br)ccc3Cl)nc2c1	.	.	.	.	.
CC1CCN(C2=C(NS(=O)(=O)c3ccc(Br)cc3)C(=O)c3ccccc3C2=O)CC1	.	.	.	.	13µM
Cc1cc(O)c(C(=O)/C=C/c2ccc(Cl)cc2)c(=O)o1	.	25µM	.	.	.
Cc1cccc(NC(=O)NC2CCCCCCC2)c1	.	.	.	.	.
COc1cc(C(=O)Oc2ccccc2/C=N/NC(=O)c2ccc(Cl)cc2Cl)cc(OC)c1OC	.	?	.	.	.
Cc1ccc(NCC(=O)c2ccc(C)cc2)cc1	.	.	.	.	.
Cc1cc(NC(=O)CSc2sc3c(O)cc(=O)[nH]c3c2C#N)ccc1Br	?	14µM	.	.	.

Assay outcomes deposited in PubChem by National Center for Advancing Translational Sciences (NCATS).
